FBW7 act: human FBW7 E3 ligase activation, primary screen | AlphaScreen FBW7–phospho-cyclin E peptide binding, activator screen | Q969H0 | 0.13% of 650,000 active | AID 1259310 | normalized activity (activation), % at 26.1 µM; in the data active = normalized activity above about 1.9%;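 note: purified mutant Fbw7 with reduced substrate affinity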
TEAD-YAP inh: TEAD-YAP interaction inhibition. HEK-TIYL cells, TEAD-Gal4/YAP UAS-luciferase luminescence. inhibition, % at 9.12 µM. 1.4% of 640,000 active; in the data active = inhibition above about 32%;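 note: 0% = median of test compound wells and 100% = reference inhibitor wells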
MITF inh: human MITF inhibition, primary screen; AlphaScreen MITF homodimerization, bead proximity signal; inhibition, % at 2.6 µM; 0.91% of 650,000 active; AID 1259374; in the data active = inhibition above about 50%;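 note: 0% = vehicle wells with protein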
GPR151 ag: activators of human GPR151; Q8TDV0; PathHunter beta-arrestin GPR151 cells, luminescence; activation, % at 11.2 µM; 1% of 650,000 active; in the data active = activation above about 4.9%;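 note: 0% = median of compound wells and 100% = cells with positive control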
Target sequence (Q8TDV0 whole entry, looked up): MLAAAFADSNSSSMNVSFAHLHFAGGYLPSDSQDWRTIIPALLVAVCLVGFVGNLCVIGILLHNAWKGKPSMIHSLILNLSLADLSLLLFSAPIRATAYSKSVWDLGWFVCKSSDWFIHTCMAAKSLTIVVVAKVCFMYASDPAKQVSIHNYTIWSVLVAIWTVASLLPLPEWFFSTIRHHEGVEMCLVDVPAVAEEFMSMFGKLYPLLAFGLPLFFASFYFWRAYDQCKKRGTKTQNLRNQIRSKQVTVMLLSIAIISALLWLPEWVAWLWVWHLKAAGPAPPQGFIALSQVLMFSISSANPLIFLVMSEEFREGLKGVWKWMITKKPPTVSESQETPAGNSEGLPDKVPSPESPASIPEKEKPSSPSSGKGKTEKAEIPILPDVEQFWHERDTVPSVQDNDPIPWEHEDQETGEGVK
MITF confirm: confirmation of human MITF inhibitors; inhibition, % at 2.6 µM; AlphaScreen MITF homodimerization, biotin/His-MITF beads; 16% of 4,700 active; shares compounds with MITF inh;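 active = inhibition above a cutoff derived from the DMSO control wells, cut at about 28% in these data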;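 note: 0% = MITF dimer wells with DMSO only; inhibitors lower the bead chemiluminescence by keeping MITF from dimerizing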
AlphaScreen DR: optically interferes with AlphaScreen signal in dose response | shares compounds with MITF inh | AID 1259373 | IC50, µM | 6% of 480 active | AlphaScreen optical interference counterscreen, cell-free; call rule not given here
AlphaScreen intf2: AlphaScreen optical interference, counter-screen | shares compounds with MITF inh | LysRS AlphaScreen counterscreen, signal interference, triplicate | inhibition, % at 2.6 µM | 7.6% of 4,700 active | AID 1259376;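 active = inhibition above a cutoff derived from the DMSO control wells, cut at about 30% in these data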
* hit, by the source's call; . = not tested or not shown; ! = not active in a repeat. Most compounds without a hit are left out; they make up all but 3.4% or so of the library.

SMILES	FBW7 act	TEAD-YAP inh	MITF inh	GPR151 ag	MITF confirm	AlphaScreen intf2	others
COc1ccc(CN2CCN(C3CCCC3)CC2)c(OC)c1	0	-6	66*	-1	15	10
Cc1ccc2c(c1)NC(=O)C(N1CCOCC1)(C(F)(F)F)O2 (stereo not drawn)	0	1	59*	0	7	14
COC(=O)c1ccc(OCC(=O)Nc2ccccc2Cl)cc1	0	-13	12	-1	.	.
N#C/C(=C(/O)COC(=O)c1cc2c(s1)CCC2)c1nc2ccccc2[nH]1	0	10	87*	-1	82*	3	AlphaScreen DR=>7.1
COc1ccccc1/C=C/C=N\NC(=O)Cc1cccs1	0	-32	-4	0	.	.
Cc1ccc(C(=O)Oc2cc(N)n(S(=O)(=O)c3ccc(C)cc3)n2)cc1	0	-13	10	1	.	.
COc1ccc(S(=O)(=O)N(CCC#N)CCC#N)cc1	1	-11	-12	0	.	.
C/C(=N\O)c1ccc(C2CCCCC2)cc1	0	-13	-2	0	.	.
Cc1ccc(CNc2ccnc3c(-c4cccnc4)cnn23)c(C)c1	0	-13	-3	1	.	.
Cc1cc(NC(=O)COC(=O)CCCCC(=O)c2[nH]c(=O)[nH]c2C)no1	-2	9	116*	1	112*	93*
Cc1ccc(S(=O)(=O)NC(=O)Nc2nc3ccc([N+](=O)[O-])cc3s2)cc1	0	11	10	0	.	.
O=C(CN1CCCCCC1)Nc1c2c(nc3c1CCC3)CCCC2	0	-4	58*	1	-5	-4
CC(C)NC(=O)C1CCN(Cc2cccc(Cl)c2Cl)CC1	0	7	54*	1	-21	-1
N#Cc1c(-c2ccc3c(c2)OCO3)nc(N2CCCCC2)[nH]c1=O	1	2	80*	-1	78*	-7	AlphaScreen DR=>6.5
Cc1ccc(N(CC(O)Cn2c3ccccc3c3ccccc32)S(=O)(=O)c2ccc(C)cc2)cc1 (stereo not drawn)	0	-11	-6	-2	.	.
CC(C)CC(=O)N1CCN(Cc2ccco2)CC1	1	-4	58*	-1	9	12
NS(=O)(=O)c1ccc(NNC(=S)Nc2ccc(SC(F)F)cc2)cc1	0	-4	12	0	.	.
CC[C@H](C)[C@@H]1NC(=O)[C@H]2CN(C(=O)Oc3ccc(F)cc3)CCN2C1=O	0	3	-7	1	.	.
Clc1ccccc1CN1CCN(Cc2ccccn2)CC1	0	-16	74*	-1	-1	1
COc1cc(/C=C2\NC(=O)N(Cc3ccc(Cl)cc3)C2=O)cc(OC)c1OC	0	1	13	0	.	.
CCOC(=O)N1CCN(C(=O)C2CCN(Cc3ccc(Cl)cc3)CC2)CC1	0	0	54*	1	10	9
C/C=C/c1ccc(OCCCCn2cncn2)c(OC)c1	0	2	55*	2	-10	-8
COC(=O)C1C(=O)NC(SCC(=O)Nc2ccc(C(C)=O)cc2)=C(C#N)C1c1ccc(Cl)cc1 (stereo not drawn)	0	1	-16	0	.	.
C=CCC1(NCc2ccco2)CCN(C)CC1	0	-4	63*	0	0	-3
O=C(Cc1ccccc1)N1CCC(N2CCN(c3ccccc3)CC2)CC1	0	5	55*	1	-2	3
SMILES	FBW7 act	TEAD-YAP inh	MITF inh	GPR151 ag	MITF confirm	AlphaScreen intf2	others
O=C(NCc1ccco1)C1CC12CCN(C(=O)c1cc(-c3ccccc3)no1)CC2 (stereo not drawn)	0	-12	13	2	.	.
COc1cc(OC)c(C2SCCN2S(=O)(=O)c2ccc(C)cc2)cc1OC (stereo not drawn)	0	-2	7	-1	.	.
CC(C)CC(OC(=O)CN1C(=O)COc2ccccc21)C(=O)NC1CCCCC1 (stereo not drawn)	0	6	1	0	.	.
O=C1NC(Nc2ccc(F)cc2)(C(F)(F)F)C(=O)N1c1ccc(F)cc1 (stereo not drawn)	0	7	6	2	.	.
COc1ccc(CN2CCN(Cc3ccc4c(c3)OCO4)CC2)cc1OC	0	-1	82*	0	11	9
CC(C)NC(=O)COC(=O)c1ccc(Br)o1	0	-4	3	-2	.	.
C=CCc1cc(OC)ccc1OCCN1CCN(C)CC1	0	16	67*	-2	11	3
O=[N+]([O-])c1ccc(N2CCN(CCOCCO)CC2)c([N+](=O)[O-])c1	0	-2	56*	-1	-5	-3
N[C@H](Cc1ccccc1)c1nc2ccc(-c3ccncc3)cc2[nH]1	-1	17	24	0	.	.
O=C(CN1CCCCC1)N/N=C/c1cccc(Cl)c1	0	-8	-2	-1	.	.
COC(=O)c1ccc(NC(=O)/C(=C\c2ccc(Br)cc2)NC(=O)c2ccccc2F)cc1	1	5	15	1	.	.
O=C(NC1CCCC1)C1c2ccccc2Oc2ccccc21	0	-2	76*	0	-2	-6
CC1CCCN(C(=O)C2CCN(Cc3ccccc3F)CC2)C1 (stereo not drawn)	0	6	67*	0	-12	-10
COc1ccc(/C=C2\C(=O)Nc3ccc(Br)cc32)cc1	0	-4	32	-2	.	.
O=C(CN1CCc2ccccc2C1)Nc1ccc(C(=O)N2CCCCC2)cc1	0	-16	60*	2	11	19
CCCNC(=O)c1ccc2nc(N3CCc4ccccc4C3)sc2c1	0	-55	5	-2	.	.
CCC(CC)C(=O)Nc1nnc(SCC(=O)NC2CCCC2)s1	0	3	61*	0	1	11
COc1c(/C=N/NC(=O)c2ccccc2O)sc2ccccc12	0	-11	-12	1	.	.
Cn1ccc(NC(=O)Nc2cccc(C(F)(F)F)c2)n1	0	-7	-5	0	.	.
CN(C)/C=C/C=C/C(=O)C1CCC/C(=C\C=C\N(C)C)C1=O (stereo not drawn)	0	9	70*	1	63*	-1	AlphaScreen DR=>6.5
Cc1cc(C(=O)Nc2cccc(O)c2)ccc1[N+](=O)[O-]	0	-36	15	-1	.	.
O=S(=O)(Cc1ccc(F)cc1)NCC(c1ccsc1)N1CCOCC1 (stereo not drawn)	0	6	78*	0	-2	-1
CC1CCC(N2CCN(CC3CC=CCC3)CC2)CC1 (stereo not drawn)	0	2	62*	-1	2	0
O=C(c1ccncc1)N1CCN(Cc2ccc3c(c2)OCO3)CC1	1	-6	87*	-1	-1	1
CCOC(=O)CSc1nc2c(c(=O)n(C)c(=O)n2C)n1Cc1ccccc1Cl	0	-11	-7	5	.	.
Cc1ccc(NC(=O)c2sccc2-n2cccc2)cc1	0	8	59*	1	5	17
COc1ccc(-n2c(SCC(=O)/C(C#N)=C(\C)N)nc3ccccc32)cc1	0	-7	70*	2	4	7
CNc1oc(-c2ccco2)nc1S(=O)(=O)c1ccc(Br)cc1	0	-4	74*	1	6	11

Compound activity (PubChem)
